Laboratory results from PubChem BioAssay (NCI).
The panel holds about 79,000 compounds, 15% with a hit somewhere; the sample as a whole holds those more often. Activity calls are given as the source filed them. No stated cut-off is given here; in the data, active means growth inhibition above about 70%; inactive means the rest.

Test: NCI Yeast Anticancer Drug Screen. Data for the bub3 strain (AID 167)
Conditions: S. cerevisiae bub3 mutant strain, at 50.0 µM, stronger effect = higher value
Protocol: Growth inhibition of yeast strains with defined genetic alterations is measured as a screen for potential anti-cancer activity. Selected strains with alterations in DNA damage repair or cell cycle control were exposed to compounds and growth inhibition was measured relative to vehicle treated controls. The strain used in this assay is bub3

Structure (SMILES) | growth inhibition
CCc1ccccc1C(=O)N(CC)CC | -16.1% (inactive)
NC(=S)N/N=C/c1ccc(OC(=O)COc2ccc(Cl)cc2)cn1 | 4.2% (inactive)
COc1cc(C(=O)O)c(O)c(C(C)(C)C)c1 | 5.4% (inactive)
Cc1cc(C(=O)c2ccccc2)cc(C)c1O | -0.4% (inactive)
O=[N+]([O-])c1c(O)c(CNCCCO)cc(CNCCCO)c1O | 25.9% (inactive)
CSc1nsc(N)n1 | 16.8% (inactive)
CC(C)Sc1ncnc2nc[nH]c12 | 18.9% (inactive)
CC1CCC(C)(C)c2ccccc21 (stereo not given) | -7.75% (inactive)
CS(=O)CC(=N\O)/C(CS(C)=O)=N\O (stereo not given) | -2.8% (inactive)
CCOC(=O)/C(C)=C\c1ccc(OC)c(OC)c1 | 18.4% (inactive)
CC(=O)N(C)N=Nc1ccc(C)cc1 | 0.1% (inactive)
CCCCOC(=O)c1ccccc1O | 0.85% (inactive)
CCNC(=O)OCCc1c2ccccc2nc2ccccc12 | 12.7% (inactive)
Nc1cc(N)ncn1 | -10.1% (inactive)
CCOC(=O)C(C#N)=C1CCN(C)CC1 | -27.4% (inactive)
C(=C\c1ccncc1)/c1ccncc1 | 7.8% (inactive)
ON1CCCC1 | 6.4% (inactive)
Cc1ccc(S(=O)(=O)NC(=O)NCCSSCCNC(=O)NS(=O)(=O)c2ccc(C)cc2)cc1 | 18.6% (inactive)
COc1cc2c(c(OC)c1OC)-c1ccc(SC)c(=O)cc1[C@@H](NC1OC(CO)C(O)C(O)C1O)CC2 (stereo not given in full) | 5.05% (inactive)
CC(=O)[C@@]1(O)CC[C@H]2[C@@H]3CC[C@@H]4CC(=O)CC[C@]4(C)[C@H]3[C@@H](O)C[C@@]21C | 11.1% (inactive)

Structure (SMILES) | growth inhibition
C=CC(C)C(C)(C)O (stereo not given) | -13.5% (inactive)
O=Cc1c(O)c2ccccc2[nH]c1=O | 4.2% (inactive)
Clc1ncnc2nc[nH]c12 | 0.35% (inactive)
O=C1C=C[C@H](O)[C@@]2(CO)O[C@@H]12 | -13.7% (inactive)
CN1CCCN(C(c2ccccc2)c2ccc(Cl)cc2)CC1 (stereo not given) | 27.6% (inactive)
Cc1cccc(C)c1NC(=S)/N=C\c1c(O)[nH]c(=O)[nH]c1=O | -46.1% (inactive)
O=C(O)CCCCCNC(=O)OCc1ccccc1 | 3.25% (inactive)
Cn1/c(=N\N=C\c2ccccc2OCCO)sc2ccccc21 | 26.4% (inactive)
O=C1C=C(c2ccccc2)C(O)(c2ccccc2)C1 (stereo not given) | 11.4% (inactive)
FC(F)(F)c1cc(NC2=NCCN=C(Nc3cc(C(F)(F)F)cc(C(F)(F)F)c3)SS2)cc(C(F)(F)F)c1 | -22% (inactive)
COc1ccc(C2CCCCC2=O)cc1 (stereo not given) | -34.2% (inactive)
CC(=O)/C(C)=N\OC(=O)Nc1ccccc1 | 9.4% (inactive)
CCCCCC/C=C\CCCCCCCCCc1cc(O)cc(OC)c1O | -33.2% (inactive)
CC12CCC3c4ccc(O)cc4CCC3C1CCC2=O (stereo not given) | 18.5% (inactive)
C/C(=N\O)c1ccccn1 | -8.85% (inactive)
Cc1cc(Nc2ccc3c(c2)OCO3)c2cc3c(cc2n1)OCO3 | -0.5% (inactive)
Nc1ncnc2c1ncn2C1OC(CO)C2OC21 (stereo not given) | -5.95% (inactive)
NNC(=O)c1ccccc1N | -2% (inactive)
COc1cccc(C(=O)NNC(=O)c2cccc3ccccc23)c1 | -34.2% (inactive)
O=C(CCl)Oc1ccc([N+](=O)[O-])cc1 | 19.8% (inactive)
